Measured values reported in PubChem BioAssay (EPA / NIEHS).
Records with an inconclusive call do not appear. Active and inactive are the calls of the source. How the source made its calls, unless noted: active means hit-call score of the fitted dose curve at least 0.9, where 1 is the maximum; inactive means score below 0.9.

Key:
[1] = tested on: SRY-box transcription factor 17 (SOX17) Protein Expression, Deisenroth Lab, SOX17 (gene 64321); test: CCTE_Deisenroth_DEVTOX-GLR_Endo_SOX17: CCTE's DevTox GLR-Endo Assay Evaluation of SRY-box transcription factor 17 (SOX17) Protein Expression, Deisenroth Lab (AID 2284413)
In short: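 Seed RUES2-GLR cells 24 h; start endoderm differentiation; dose at 0 and 24 h (1 nM - 200 uM, 10 points); fix at 48 h, stain nuclei, image 5 fields/well; compute SOX17+/total cells vs 0.2% DMSO.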

[2] = tested on: Brachyury (BRA) Protein Expression, TBXT (gene 6862); test: CCTE_Deisenroth_DEVTOX-GLR_Endo_BRA: CCTE's DevTox GLR-Endo Assay Evaluation of Brachyury (BRA) Protein Expression, Deisenroth Lab (AID 2284417)
In short: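 Endpoint is the fraction of BRA reporter-positive cells over total nuclei, corrected by subtracting the 0.2% DMSO value. Chemicals (1 nM - 200 uM, 10 points) were dosed twice during 48 h differentiation of RUES2-GLR cells, read by imaging.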

[3] = CCTE_Deisenroth_DEVTOX-GLR_Endo_CellCount: Viability Assessment in CCTE's DevTox GLR-Endo Assay, Deisenroth Lab (AID 2284420)
In short: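 RUES2-GLR pluripotent cells seeded 24 h, then differentiated 48 h in defined media with two chemical exposures 24 h apart. Nuclei counted by high-content imaging; 10-point 1 nM–200 uM series; percent change versus 0.2% DMSO.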

[4] = tested on: SRY-box transcription factor 2 (SOX2) Protein Expression, Deisenroth Lab, SOX2 (gene 6657); test: CCTE_Deisenroth_DEVTOX-GLR_Pluri_SOX2: CCTE's DevTox GLR-Pluri Assay Evaluation of SRY-box transcription factor 2 (SOX2) Protein Expression, Deisenroth Lab (AID 2284428)
In short: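 RUES2-GLR human pluripotent cells, two exposures 24 h apart over 48 h differentiation; 10-point series 1 nM - 200 uM. High-content imaging gives SOX2+ cells divided by cell count, reported as percent change versus 0.2% DMSO.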

[5] = CCTE_Deisenroth_DEVTOX-GLR_Pluri_CellCount: Viability Assessment in CCTE's DevTox GLR-Pluri Assay Evaluation of Total Cell Counts, Deisenroth Lab (AID 2284430)
In short: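 RUES2-GLR human pluripotent cells, seeded 24 h, then differentiated 48 h with two chemical exposures 24 h apart; 10-point series 1 nM - 200 uM. Fixed, nuclear-stained, imaged (5 fields/well); nuclei count as % change vs 0.2% DMSO.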

[6] = tested on: SRY-box transcription factor 17 (SOX17) Protein Expression, Deisenroth Lab, SOX17 (gene 64321); test: CCTE_Deisenroth_DEVTOX-GLR_Pluri_SOX17: CCTE's DevTox GLR-Pluri Assay Evaluation of SRY-box transcription factor 17 (SOX17) Protein Expression, Deisenroth Lab (AID 2284427; active means hit-call score of the fitted dose curve at least 0.9, where 1 is the maximum)
In short: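 RUES2-GLR pluripotent cells were induced toward endoderm over 48 h and received two compound doses 24 h apart, in a 10-point series from 1 nM to 200 uM. The percentage of SOX17+ cells among total cells was measured by high-content imaging and reported minus the 0.2% DMSO control.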

[7] = tested on: Brachyury (BRA) Protein Expression, Deisenroth Lab, TBXT (gene 6862); test: CCTE_Deisenroth_DEVTOX-GLR_Pluri_BRA: CCTE's DevTox GLR-Pluri Assay Evaluation of Brachyury (BRA) Protein Expression, Deisenroth Lab (AID 2284429; active means hit-call score of the fitted dose curve at least 0.9, where 1 is the maximum)
Experimental: CCTE_Deisenroth_DEVTOX-GLR_Pluri assay is a cell-based, multiplex-readout assay that uses RUES2-GLR, a human pluripotent cell line, with measurements taken at 48 hours after chemical dosing in a 384-well microplateCCTE_Deisenroth_DEVTOX-GLR_Pluri_BRA is 1 of 4 assay components calculated from the CCTE_Deisenroth_DEVTOX-GLR_Pluri assay and it measures an the percentage of cells in an mesoderm state. Using a type of inducible fluorescent protein reporter, gain-of-signal activity can be used to understand changes in gene expression with fluorescent microscopy. The percentage of BRA+ cells are determined by calculating the number of BRA+ cells divided by the cell count. To generalize the intended target to other relatable targets, this assay component is annotated to the transcription factor intended target family, where the subfamily is T-box protein.Data from the assay component CCTE_Deisenroth_DEVTOX-GLR_Pluri_BRA was analyzed as 1 assay endpoint. The endpoint is the percent BRA+ cell population minus the 0.2% DMSO control in the CCTE_Deisenroth_DEVTOX-GLR_Pluri assay. Furthermore, this assay endpoint can be referred to as a secondary readout, because this assay has produced multiple assay endpoints where this one serves as a measure of mesoderm differentiation.
All assay protocols are aligned to the DevTox GLR-Endo assay workflow. Cells are seeded into 384-well microplates for 24 hours prior to initiating differentiation in defined media for a total duration of 48 hours. A total of two chemical exposures are administered in 24-hour intervals during the 48-hour differentiation period. At the assay termination point, cells are fixed and stained with a fluorescent dye demarcating the nucleus. High-content imaging is used to acquire brightfield and fluorescent channel images across 5 fields per well. Cell identification and mean biomarker fluorescence intensities are calculated with image analysis software to determine the total cell counts for viability assessment and the biomarker expression frequency for each lineage-dependent assay. A typical experimental design tests a 10-point concentration series (1 nM - 200 uM) for 28 compounds in single technical replicate. Assay plate controls include non-differentiated pluripotent cells (baseline control), lineage-specific differentiated cells (differentiation control), and DMSO solvent exposed differentiated cells (solvent control). Experiments typically comprise a minimum of four experimental replicates (n=4).

TTR (gene 7276) = test: CCTE_GLTED_hTTR_0.125uM: CCTE's human Transthyretin (hTTR) Inhibition Assay, with 0.125uM TTR, Great Lakes Toxicology and Ecology Division (GLTED) Lab (AID 2284431);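 further: hits lower the fluorescence signal relative to DMSO baseline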
In short: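 Cell-free displacement of ANSA probe from 0.125uM TTR after 2 h incubation with chemical. Fluorescence read at 380 nm excitation/475 nm emission; loss of signal relative to DMSO indicates T4-site displacement.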

**Q.** For `Nc1nc2ncc(CNc3ccc(C(=O)N[C@@H](CCC(=O)O)C(=O)O)cc3)nc2c(=O)[nH]1`, which outcome [1] is on record?
**A.** Its outcome is “inactive”.

**Q.** What about the outcome [2] of the same compound?
**A.** Its outcome is “inactive”.

**Q.** What about the outcome [3] of the same compound?
**A.** The outcome was “inactive”.

**Q.** And the outcome [4]?
**A.** The outcome was “inactive”.

**Q.** And the outcome [5]?
**A.** Its outcome is “inactive”.

**Q.** What does the source list for `NC(=O)NO`?
**A.** outcome [1]: inactive; outcome [2]: inactive; AC50 [3]: 61.3 µM (active); outcome [6]: inactive; outcome [4]: inactive; outcome [7]: inactive; outcome [5]: inactive

**Q.** For `O=C(O)c1cc(N=Nc2ccc(S(=O)(=O)Nc3ccccn3)cc2)ccc1O`, which outcome [1] is on record?
**A.** Its outcome is “inactive”.

**Q.** What about the outcome [3] of the same compound?
**A.** Its outcome is “inactive”.

**Q.** What about the outcome [6] of the same compound?
**A.** The outcome was “inactive”.

**Q.** What about the AC50 [4] of the same compound?
**A.** Its AC50 is 100 µM (active).

**Q.** What about the outcome [7] of the same compound?
**A.** Its outcome is “inactive”.

**Q.** What about the outcome [5] of the same compound?
**A.** Its outcome is “inactive”.

**Q.** And the AC50 (TTR (gene 7276))?
**A.** The AC50 was 0.422 µM (active).

**Q.** Which AC50 (TTR (gene 7276)) does the source give for `Oc1ccc2c(c1)-c1ccccc1C2` here?
**A.** The AC50 was 7.96 µM (active).

**Q.** With `Cn1c(=O)c2c(ncn2C)n(C)c1=O` as the compound, how does the outcome [1] read?
**A.** The outcome was “inactive”.

**Q.** And the outcome [2]?
**A.** Its outcome is “inactive”.

**Q.** What about the outcome [3] of the same compound?
**A.** The outcome was “inactive”.

**Q.** What about the outcome [4] of the same compound?
**A.** Its outcome is “inactive”.

**Q.** What about the outcome [5] of the same compound?
**A.** Its outcome is “inactive”.

**Q.** For `C[C@](N)(Cc1ccc(O)c(O)c1)C(=O)O`, which outcome [1] is on record?
**A.** Its outcome is “inactive”.

**Q.** What about the outcome [2] of the same compound?
**A.** Its outcome is “inactive”.

**Q.** And the outcome [3]?
**A.** The outcome was “inactive”.

**Q.** And the AC50 [4]?
**A.** The AC50 was 0.308 µM (active).

**Q.** What about the AC50 [7] of the same compound?
**A.** Its AC50 is 153 µM (active).

**Q.** What about the outcome [5] of the same compound?
**A.** The outcome was “inactive”.

**Q.** For `O=C1CCC(N2C(=O)c3ccccc3C2=O)C(=O)N1` (stereo not drawn), which AC50 [1] is on record?
**A.** Its AC50 is 1.56 µM (active).

**Q.** What about the outcome [2] of the same compound?
**A.** Its outcome is “inactive”.

**Q.** And the outcome [3]?
**A.** Its outcome is “inactive”.

**Q.** And the outcome [4]?
**A.** The outcome was “inactive”.

**Q.** And the outcome [7]?
**A.** The outcome was “inactive”.

**Q.** What about the outcome [5] of the same compound?
**A.** The outcome was “inactive”.

**Q.** For `Nc1ccc(Nc2ccccc2)cc1`, which AC50 (TTR (gene 7276)) is on record?
**A.** The AC50 was 31.5 µM (active).

**Q.** Which AC50 (TTR (gene 7276)) does the source give for `C=CCCCCCCCCC(=O)O` here?
**A.** The AC50 was 7.39 µM (active).

**Q.** For `O=C(O)c1cccc(Oc2ccccc2)c1`, which AC50 (TTR (gene 7276)) is on record?
**A.** The AC50 was 0.542 µM (active).

**Q.** Which results are given for `CC[C@H](C)C(=O)O[C@H]1C[C@@H](C)C=C2C=C[C@H](C)[C@H](CC[C@@H]3C[C@@H](O)CC(=O)O3)[C@H]21`?
**A.** AC50 [1]: 6.57 µM (active); AC50 [2]: 54.2 µM (active); AC50 [3]: 2.81 µM (active); AC50 [6]: 100 µM (active); AC50 [4]: 14.5 µM (active); AC50 [7]: 20.8 µM (active); AC50 [5]: 9.67 µM (active)

**Q.** For `CC(C)=CCCC(C)CCO` (stereo not drawn), which AC50 (TTR (gene 7276)) is on record?
**A.** Its AC50 is 45.8 µM (active).

**Q.** For `O=C(NS(=O)(=O)/C=C/c1ccccc1)c1ccc(F)cc1Cl`, which AC50 (TTR (gene 7276)) is on record?
**A.** The AC50 was 13 µM (active).

**Q.** With `Cn1cnc([N+](=O)[O-])c1Sc1ncnc2nc[nH]c12` as the compound, how does the AC50 (TTR (gene 7276)) read?
**A.** The AC50 was 25.1 µM (active).

**Q.** With `COC(=O)c1c(Cl)c(Cl)c(C(=O)OC)c(Cl)c1Cl` as the compound, how does the AC50 (TTR (gene 7276)) read?
**A.** The AC50 was 0.0546 µM (active).

**Q.** With `O=C(OC[C@H]1O[C@@H](OC(=O)c2cc(O)c(O)c(OC(=O)c3cc(O)c(O)c(O)c3)c2)[C@H](OC(=O)c2cc(O)c(O)c(OC(=O)c3cc(O)c(O)c(O)c3)c2)[C@@H](OC(=O)c2cc(O)c(O)c(OC(=O)c3cc(O)c(O)c(O)c3)c2)[C@@H]1OC(=O)c1cc(O)c(O)c(OC(=O)c2cc(O)c(O)c(O)c2)c1)c1cc(O)c(O)c(OC(=O)c2cc(O)c(O)c(O)c2)c1` as the compound, how does the AC50 (TTR (gene 7276)) read?
**A.** Its AC50 is 0.252 µM (active).

**Q.** Which AC50 (TTR (gene 7276)) does the source give for `COc1ccc(/C=C/S(=O)(=O)NC(=O)c2ccc(C)cc2Cl)cc1` here?
**A.** The AC50 was 12.1 µM (active).
